Assay outcomes deposited in PubChem BioAssay by Johns Hopkins Ion Channel Center.
KCNQ2 pot = enhances the rat KCNQ2 potassium channel | AID 2239 | 0.54% of 310,000 active | B-score at 10 µM | O88943 | CHO-K1 KCNQ2, FluxOR thallium flux fluorescence; active compounds read high;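 active = fluorescence ratio B-score at least 3 SD of library B-scores, with initial fluorescence B-score within 3 of them, cut at about 5.3 in these data; same plate scores as AID 2156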;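 note: B-score of peak minus minimum over baseline fluorescence ratio after K+ and Tl+ stimulus; positive B-score means potentiation of KCNQ2 with more thallium influx and brighter signal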
Target sequence (O88943 whole entry, looked up): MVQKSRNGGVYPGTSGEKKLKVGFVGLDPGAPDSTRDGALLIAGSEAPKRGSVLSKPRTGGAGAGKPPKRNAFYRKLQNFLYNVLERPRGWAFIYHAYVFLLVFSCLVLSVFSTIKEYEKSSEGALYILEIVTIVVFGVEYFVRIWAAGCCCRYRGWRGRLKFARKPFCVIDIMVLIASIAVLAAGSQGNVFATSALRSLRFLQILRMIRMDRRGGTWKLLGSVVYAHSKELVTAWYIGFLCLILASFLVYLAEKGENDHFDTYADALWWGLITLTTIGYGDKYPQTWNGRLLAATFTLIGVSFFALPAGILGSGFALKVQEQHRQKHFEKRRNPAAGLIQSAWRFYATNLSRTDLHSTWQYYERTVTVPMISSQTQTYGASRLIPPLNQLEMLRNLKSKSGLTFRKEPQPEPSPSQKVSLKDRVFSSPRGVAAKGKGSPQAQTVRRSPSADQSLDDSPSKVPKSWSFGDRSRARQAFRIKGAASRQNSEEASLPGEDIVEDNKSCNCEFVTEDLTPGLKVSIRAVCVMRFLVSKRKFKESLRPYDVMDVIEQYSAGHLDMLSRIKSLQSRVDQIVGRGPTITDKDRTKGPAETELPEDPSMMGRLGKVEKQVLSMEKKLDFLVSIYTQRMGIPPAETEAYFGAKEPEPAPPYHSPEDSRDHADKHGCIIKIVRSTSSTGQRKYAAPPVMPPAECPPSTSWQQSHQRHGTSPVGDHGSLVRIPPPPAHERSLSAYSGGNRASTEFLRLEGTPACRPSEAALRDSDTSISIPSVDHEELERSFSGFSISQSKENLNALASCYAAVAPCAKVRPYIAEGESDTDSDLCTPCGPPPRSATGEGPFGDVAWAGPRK
KCNQ2 block = blocks the rat KCNQ2 potassium channel | CHO-K1 KCNQ2, FluxOR thallium flux, 20 min; active compounds read low | B-score at 10 µM | 1.1% of 310,000 active;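 active = fluorescence ratio B-score at most minus 3 library SDs, with starting brightness B-score within 2 library SDs, cut at about -5.5 in these data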
KCNQ2 block conf = rat KCNQ2 channel inhibition, confirmatory screen; shares compounds with KCNQ2 block; KCNQ2-expressing cells, thallium flux; active compounds read low; activity change, negative = inhibition, % at 10 µM; 57% of 1,000 active; AID 493025
KCNQ1 spec = selectivity of KCNQ2 inhibitors against human KCNQ1; shares compounds with KCNQ2 block; KCNQ1-expressing cells, FluxOR thallium flux fluorescence; active compounds read low; activity change, negative = inhibition, % at 10 µM; 15% of 1,000 active; AID 493026;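 active = activity change at least 3 SD of negative controls below their mean in both duplicate wells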;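 note: CHO cells stably transfected with KCNQ1 and depolarized by potassium stimulus; peak minus minimum fluorescence over baseline after thallium addition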
CHO parental ctr = counter-screen for KCNQ2 inhibitors: effect in parental CHO cells; shares compounds with KCNQ2 block; thallium flux counter-screen; active compounds read low; activity change, % at 10 µM; 14% of 1,000 active
KCNQ2 patch conf = confirmation of rat KCNQ2 potassium channel inhibitors; shares compounds with KCNQ2 block; KCNQ2-expressing cells, automated patch clamp current; calls only at 10 µM; 49% of 550 active; AID 588531
Each line names hits and unclear results; the compound was inactive in the other large screens (follow-up assays come after a bar, where shown). Sampled rows, rich in hits. Any-hit rate of the full collection: about 1.6%. Unless noted, the rule behind the calls is not given here.

Cc1cccc(-c2noc(CN(C(=O)CCc3ccccc3)C(C)C)n2)c1	KCNQ2 block -8 | KCNQ2 block conf -36% | KCNQ1 spec -36% | CHO parental ctr -28% | KCNQ2 patch conf inactive
CCOC(=O)N1C/C(=C\c2ccccc2)C(=O)/C(=C/c2ccccc2)C1	KCNQ2 block -6.9 | KCNQ2 block conf -33% | KCNQ1 spec inactive | CHO parental ctr inactive | KCNQ2 patch conf inactive
CCCC(CCC)C(=O)Nc1ccc2c(c1)N(C(=O)CCN1CCN(C)CC1)c1ccccc1CC2	none
Cc1ccc(S(=O)(=O)N(CC(=O)NCCC2=CCCCC2)Cc2ccccc2F)cc1	KCNQ2 block -7 | KCNQ2 block conf inactive | KCNQ1 spec inactive | CHO parental ctr inactive
O=C(CSc1nnnn1-c1ccccc1)NC1CCCc2ccccc21 (configuration not stated)	none (no result: KCNQ2 pot)
Cc1ccc(/C=C/C(=O)NCc2cccs2)o1	none (no result: KCNQ2 pot)
COc1cc(/C=C(/NC(=O)c2ccccc2)C(=O)Nc2ccc(O)cc2)c([N+](=O)[O-])cc1OC	none
c1ccc(-c2n[nH]c3c2CCC3)cc1	none (no result: KCNQ2 pot)
CCOC(=O)N/N=C/C=C/c1ccccc1	none
CC1CCN(CC(=O)N2c3ccccc3CC2C)CC1 (configuration not stated)	none
CCc1ccc(/C=C2/C(=O)N(c3ccccc3)C(=S)N2CC(=O)OC)s1	none (no result: KCNQ2 pot)
CCCCOc1cccc(OCCCC)c1C(=O)Nc1cc(C)on1	KCNQ2 block -9.7 | KCNQ2 block conf -43% | KCNQ1 spec -34% | CHO parental ctr -34% | KCNQ2 patch conf active
Cc1ccccc1-c1noc(C(C)NC(=O)c2ccco2)n1 (configuration not stated)	none (no result: KCNQ2 pot)
Cc1nn(Cc2ccc([N+](=O)[O-])cc2)c(=O)n1-c1ccccc1	none
CCC(C)(C)NC(=O)C(c1ccncc1)N(C(=O)Cn1nnc2ccccc21)c1cc2c(cc1C(C)=O)OCO2 (configuration not stated)	none (no result: KCNQ2 pot)
Cc1ccc(S(=O)(=O)N(CC(=O)NCCC2=CCCCC2)Cc2ccccc2)cc1	KCNQ2 block -11 | KCNQ2 block conf -30% | KCNQ1 spec inactive | CHO parental ctr inactive | KCNQ2 patch conf inactive
COc1ccc(OC)c(/C=C/C(=O)N2CCCc3ccccc32)c1	KCNQ2 block -7 | KCNQ2 block conf -38% | KCNQ1 spec inactive | CHO parental ctr inactive | KCNQ2 patch conf inactive
COc1ccc(OC)c(/C=N\NC(=O)c2cc3c(ccc4ccccc43)o2)c1	none
COC(=O)c1cc(=O)n(Cc2cccs2)c(=Nc2ccccc2)s1	none (no result: KCNQ2 pot)
O=C(COC(=O)c1ccc(S(=O)(=O)C(F)F)cc1)Nc1cccnc1Cl	none (no result: KCNQ2 pot)
COCCNC(=O)c1cnn2c(C(F)(F)F)cc(-c3ccc(C)cc3)nc12	none
CCOc1cc(Cl)c(NC(=O)CC)cc1OCC	none (no result: KCNQ2 pot)
COc1cc2c(cc1OC)CN(c1ccc(-c3ccccc3OC)nn1)CC2	none (no result: KCNQ2 pot)
O=C(CCN1CCN(c2ccccc2F)CC1)c1ccc(Br)cc1	KCNQ2 block -8.5 | KCNQ2 block conf inactive | KCNQ1 spec inactive | CHO parental ctr inactive
O=C(CN(Cc1ccccc1)S(=O)(=O)c1ccc(F)cc1)NCCC1=CCCCC1	none (no result: KCNQ2 pot)
Cc1ccc2oc(C(=O)NCCCN3CCOCC3)c(C)c2c1	none
CC(=O)c1cccc(NC(=O)Nc2ccc3c(c2)N(C)C(=O)CS3)c1	KCNQ2 block -8.5 | KCNQ2 block conf -44% | KCNQ1 spec -34% | CHO parental ctr -29% | KCNQ2 patch conf inactive
Cc1ccc(N(CC(O)Cn2c3ccccc3c3ccccc32)S(C)(=O)=O)cc1 (configuration not stated)	none (no result: KCNQ2 pot)
CN(C)CCn1c(=N)n(CC(O)c2ccc(Cl)c(Cl)c2)c2ccccc21 (configuration not stated)	none
CC(C)CCNC(=O)c1ccc(CSCc2cccc(F)c2)o1	none (no result: KCNQ2 pot)
Oc1oc(-c2ccccc2)nc1C=Nc1cccc2ccccc12	KCNQ2 block -8.69 | KCNQ2 block conf inactive | KCNQ1 spec inactive | CHO parental ctr inactive
Cc1ccccc1-n1nnnc1SC(C)C(=O)NC1CCCc2ccccc21 (configuration not stated)	KCNQ2 block -8.8 | KCNQ2 block conf -37% | KCNQ1 spec -38% | CHO parental ctr -31% | KCNQ2 patch conf active
O=C(COc1ccccc1)NCC(c1ccco1)N1CCN(c2ccccc2)CC1 (configuration not stated)	none (no result: KCNQ2 pot)
COc1ccc(CNC(=S)Nc2ccccc2-c2ccccc2)cc1	KCNQ2 block -7.63 | KCNQ2 block conf -32.0% | KCNQ1 spec inactive | CHO parental ctr inactive | KCNQ2 patch conf active
Cc1cc2oc(C(=O)N(Cc3ccc(N(C)C)cc3)CC3CCCO3)c(C)c2cc1C (configuration not stated)	KCNQ2 block -8.61 | KCNQ2 block conf -37.0% | KCNQ1 spec -35.5% | CHO parental ctr -33.5% | KCNQ2 patch conf active
COC(=O)C1CC(=O)c2sccc2C1 (configuration not stated)	none
CC(C)(/C=N/NC(=O)CSCc1ccccc1Cl)CCC#N	none
Cc1ccc(C(=O)N/C(=C\c2ccc(-c3ccc(Cl)cc3)o2)C(=O)NCCCN(C)C)cc1	KCNQ2 block -7.19 | KCNQ2 block conf -17.5% | KCNQ1 spec inactive | CHO parental ctr inactive
Cn1cnc([N+](=O)[O-])c1NC(C)(C)C	none
O=C(Nc1ccc(Oc2ncnc3cc(Cl)ccc23)nc1)c1cccs1	none (no result: KCNQ2 pot)
Cc1ccc(C(=O)NNC(=O)c2ccccc2O)cc1S(=O)(=O)N1CCCCC1	none (no result: KCNQ2 pot)
O=C(CN1CCOCC1)Nc1ccc2c(c1)CCC2	none (no result: KCNQ2 pot)
O=C(COc1ccc(F)cc1Cl)Nc1ccccc1C(=O)N1CCCCC1	KCNQ2 block -8.6 | KCNQ2 block conf -22% | KCNQ1 spec inactive | CHO parental ctr inactive | KCNQ2 patch conf active
COc1cccc(/C=C/C(=O)NCC2CCCCC2)c1	none (no result: KCNQ2 pot)
Cc1ccc(C)c2sc(NC(=O)c3nc4ccccc4s3)nc12	none
CSCC[C@H](NC(=O)[C@H](Cc1ccccc1)n1c(=O)[nH]c2ccccc2c1=O)C(=O)N[C@@H](Cc1ccccc1)C(=O)O	none (no result: KCNQ2 pot)
O=C(O)/C=C/S(=O)(=O)c1ccc2ccccc2c1	none
CCCc1cc(C(=O)N(C2CCCCC2)C2CCCCC2)no1	KCNQ2 block -7.4 | KCNQ2 block conf inactive | KCNQ1 spec inactive | CHO parental ctr inactive
Cc1ccc2c(C)c(C(=O)N3CCN(c4cnccn4)CC3)oc2c1C	none (no result: KCNQ2 pot)
Cc1ccc(C(=O)Nc2c(C)cc(-c3ccccc3)oc2=O)cc1	none
CC(C)[C@@H](C(=O)N[C@@H](Cc1ccccc1)C(=O)O)N1C(=O)N2CCc3c([nH]c4ccccc34)[C@@]2(C)C1=O	none (no result: KCNQ2 pot)
COc1cccc(-n2c(CN3CCN(c4ccc(C)cc4)C(C)C3)nc3ccc([N+](=O)[O-])cc3c2=O)c1 (configuration not stated)	none (no result: KCNQ2 pot)
